High-throughput results (PubChem)
Rows were chosen to be rich in hits. Some 3.5% of all compounds tested hit in one or more screens of this group.
TEAD-YAP block – TEAD-YAP interaction inhibition; HEK-TIYL cells, TEAD-Gal4/YAP UAS-luciferase luminescence; inhibition, % at 9.12 µM; 1.4% of 640,000 active; AID 1259422; in the data active means inhibition above about 32%
FBW7 activator – activators of human E3 ligase FBW7. AlphaScreen FBW7–phospho-cyclin E peptide binding, activator screen. normalized activity (activation), % at 26.1 µM. 0.13% of 650,000 active. AID 1259310; in the data active means normalized activity above about 1.9%;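 further: purified mutant Fbw7 with reduced substrate affinity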
Target sequence (Q969H0 whole entry, looked up): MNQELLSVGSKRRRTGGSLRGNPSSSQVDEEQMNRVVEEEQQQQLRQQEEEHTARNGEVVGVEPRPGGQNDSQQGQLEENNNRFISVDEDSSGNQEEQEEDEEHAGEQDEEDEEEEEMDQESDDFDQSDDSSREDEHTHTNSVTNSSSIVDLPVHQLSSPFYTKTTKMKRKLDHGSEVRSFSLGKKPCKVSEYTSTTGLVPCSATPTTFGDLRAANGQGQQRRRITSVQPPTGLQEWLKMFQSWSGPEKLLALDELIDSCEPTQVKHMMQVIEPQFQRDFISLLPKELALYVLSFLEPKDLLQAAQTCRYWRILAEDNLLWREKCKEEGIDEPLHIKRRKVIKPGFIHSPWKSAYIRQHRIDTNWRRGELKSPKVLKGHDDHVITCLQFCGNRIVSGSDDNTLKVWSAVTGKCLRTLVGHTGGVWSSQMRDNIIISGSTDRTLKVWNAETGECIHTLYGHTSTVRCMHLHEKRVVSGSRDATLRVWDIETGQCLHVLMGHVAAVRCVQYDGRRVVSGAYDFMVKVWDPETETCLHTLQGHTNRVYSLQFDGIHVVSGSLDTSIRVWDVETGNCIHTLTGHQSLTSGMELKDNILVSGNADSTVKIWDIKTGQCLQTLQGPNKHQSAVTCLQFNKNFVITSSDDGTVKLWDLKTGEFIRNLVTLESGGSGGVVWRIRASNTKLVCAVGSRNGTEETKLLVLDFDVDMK
MITF inh – inhibitors of human MITF; O75030; AID 1259374; 0.91% of 650,000 active; inhibition, % at 2.6 µM; AlphaScreen MITF homodimerization, bead proximity signal; in the data active means inhibition above about 50%
GPR151 ag – activates the human receptor GPR151. Q8TDV0. PathHunter beta-arrestin GPR151 cells, luminescence. activation, % at 11.2 µM. 1% of 650,000 active. AID 1508602; in the data active means activation above about 4.9%
Hits are given with their value; n = inactive.

SMILES	TEAD-YAP block	FBW7 activator	MITF inh	GPR151 ag
Cn1nc(CC(=O)Nc2ccc(F)c(Cl)c2)c2ccccc2c1=O	n	1.9	n	n
COCCNC(=O)c1cc(-c2cccc(O)c2)on1	n	n	n	n
COc1cc(C2CC(c3ccc(Cl)cc3)Nc3ncnn32)cc(OC)c1OC (centres undefined)	54	n	n	n
CCN(CC)c1ccc(C2Nc3ccccc3NC3=C2C(=O)CC(C)(C)C3)cc1 (centres undefined)	53.6	n	n	n
Cc1ccc(OCC(=O)Nc2cc(-c3nc4cc(C(C)C)ccc4o3)ccc2Cl)cc1	n	n	n	n
COc1ccccc1NC(=O)CN1C(=O)CC(c2ccco2)Sc2ccccc21 (centres undefined)	n	n	n	n
CC(=O)c1cc(-c2ccc(F)cc2)n(CC(=O)N2CCN(C3CCCC3)CC2)c1C	n	n	n	n
Oc1ccc(CCNc2nc(Nc3cnccn3)nc3c2ncn3-c2ccsc2)cc1	66.5	n	n	n
COc1ccc(CNC(=O)C(=O)N/N=C/c2cccc(OC)c2O)cc1	n	n	53.4	n
COc1ccc(N2C(=O)C3C(c4cccc(Br)c4)OC4(C(=O)c5ccccc5C4=O)C3C2=O)cc1 (centres undefined)	n	n	81.3	n
COc1ccc2c(c1)CCN(C(=O)Nc1c[nH]c3ccc(OC)nc3c1=O)C2	n	n	n	n
O=C(Nc1nc(-c2cccs2)cs1)c1ccncc1	35.3	n	n	n
Cc1ccc(C2C(C#N)=C(N)N(N(C)C)C3=C2C(=O)CCC3)cc1 (centres undefined)	n	n	n	n
COc1ccc(Cc2nc3cc(C)c(C)cc3[nH]c2=O)cc1Br	n	n	n	n
COc1cccc(Nc2nc(N3CCN(C)CC3)nc3c2cnn3C)c1	43	n	n	n
Cc1n[nH]c(=S)n1/N=C/c1ccccc1Br	n	n	n	n
COc1ccc(C(c2sc3nc(C)nn3c2O)N2CCOCC2)cc1 (centres undefined)	n	n	n	n
O=C(Nc1sc2c(c1C(=O)NCc1ccccc1)CCCCC2)c1ccccc1F	n	n	n	n
COC(=O)c1ccc(-c2nc3cc(NC(C)=O)c(N)cc3o2)cc1	n	n	n	n
Cc1nc(-c2cccc([N+](=O)[O-])c2)no1	n	n	n	n
O=[N+]([O-])c1ccc(O)cc1CN1CCN(C/C=C/c2ccccc2)CC1	n	n	n	n
CC1CN/C(=C/C(=O)/C=C/c2ccccc2)C(=O)N1 (centres undefined)	n	n	n	n
CC(C)C(Sc1nnc(C(F)(F)F)n1C)C(=O)NC(N)=O (centres undefined)	n	n	n	n
COc1cc(-c2nc3sc4c(c3c(=O)[nH]2)CCCC4)ccc1OCCOc1ccc(C(C)(C)C)cc1	n	n	n	n
CC1(C)Cc2nc3sc4c(N5CCNCC5)ncnc4c3cc2CS1	44	n	n	n
SMILES	TEAD-YAP block	FBW7 activator	MITF inh	GPR151 ag
Cc1c(C)n2c3c(=O)n(C)c(=O)n(C)c3nc2n1CC(=O)c1ccc(Cl)cc1	n	n	n	n
COc1ccccc1NC(=O)N1CCC(c2nc3ccc(C)cc3[nH]2)CC1	64	n	n	n
Cc1ccc(C(C)C)c(OCC(=O)N/N=C/c2ccc(O)c(O)c2)c1	47	n	n	n
CNC(=O)c1ncccc1Nc1cc(Nc2ccc3c(c2)CCC(=O)N3)ncc1C(F)(F)F	35	n	n	n
CCc1cc(OCCCNCCN2CCOCC2)ccc1Cl	n	n	n	n
O=C(Nc1ccc(Cl)cc1Cl)C1CCN(C(=O)c2ccccc2)CC1	n	n	n	n
O=C1NC(=S)NC(=O)C1=Cc1cn(-c2ccccc2)nc1-c1ccc2c(c1)OCCO2	n	n	n	n
CC1=C/C(=C/c2ccco2)C(=O)O1	n	n	65	n
CC(C)n1c(Nc2ccncc2)nc2c(Nc3ccc(Oc4ccccc4)cc3)ncnc21	45	n	n	n
O=C(Nc1sccc1C(=O)Nc1cccc([N+](=O)[O-])c1)c1ccco1	39	n	n	n
CCOC(=O)C1=C(C)N=c2s/c(=C\c3cc(Br)c(OC)cc3OC)c(=O)n2C1c1ccc(OC)c(OC)c1 (centres undefined)	n	n	n	n
CCCOc1ccc(S(=O)(=O)Nc2ccc3c(c2)N(C(=O)CC)CCC3)cc1	58.0	n	n	n
O=C(Cc1cn(-c2ccc(Nc3ccncn3)nn2)c2ccccc12)NC1CC1	n	n	n	n
